Assay outcomes (PubChem)
rCAG binder: r(CAG) repeat RNA binding | TO-PRO-1 dye displacement fluorescence | inhibition, % at 3 µM | 1.3% of 370,000 active;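 active = inhibition above the plate cutoff, the mean of all test compounds on that plate plus 3 SD, cut at about 35% in these data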;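 also: 0% = DMSO alone and 100% = 100 µM mitoxantrone as full dye displacement; higher means more dye released from RNA so lower well fluorescence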
GRIN3A LBD mod: NR3A (human) ligand-binding domain modulation. 2.5% of 340,000 active. AID 1259313. NR3A LBD differential scanning fluorimetry, Tm shift; 0% = protein alone, 100% = glycine-bound protein. Tm shift relative to glycine control, % at 25 µM;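 active = melting temperature shift of at least 10% of the positive control shift, at one fixed dose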
NadD block: inhibitors of Staphylococcus aureus NadD; purified NadD enzyme, colorimetric absorbance read-out; inhibition, % at 20 µM; 0.78% of 360,000 active; in the data active = inhibition above about 26%
FAS-TE inh: inhibitors of human fatty acid synthase thioesterase domain. recombinant FAS-TE, OMFH fluorogenic substrate, fluorescence endpoint. inhibition, % at 15 µM. 0.67% of 360,000 active;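 active = compounds whose normalised, plate-corrected inhibition of enzyme fluorescence in the single-dose primary screen is 50% or more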;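 also: 0% = DMSO with enzyme and 100% = substrate without enzyme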
An asterisk follows results filed as active. A selection: hits, their analogues and other compounds. The true share with any hit is near 4.3%.

What do the screens show for `CN=C1CC(SC)=C1c1ccc(C)cc1`?
rCAG binder: 0.7; GRIN3A LBD mod: 18.7*; NadD block: -1.9; FAS-TE inh: -9.8

How did COC(=O)[C@]12C[C@H](CC(=O)NCCCN3CCCC3=O)C(=O)N(Cc3ccc(Cl)cc3Cl)C1=C[C@H](C1CCCC1)O[C@@H]2C do in these assays?
rCAG binder: 8.5

Results for Cn1c(=O)c2c(ncn2Cc2ccc(O)c([N+](=O)[O-])c2)n(C)c1=O ?
rCAG binder: 0.9

Results for COc1ccc(-c2nc3ccc(Br)cn3c2Cc2cccc(F)c2)cc1OC ?
rCAG binder: 15.3; NadD block: 12.2; FAS-TE inh: 10.2

Results for CCOC(=O)/C(C#N)=C1\Nc2ccccc2N=C1N(CC(C)C)CC(C)C ?
rCAG binder: -0.5; GRIN3A LBD mod: -0.7; NadD block: -2.4; FAS-TE inh: 22.9

What do the screens show for `COc1ccc(/C=C/C(=O)Nc2ccc(OC)nc2)cc1`?
rCAG binder: -3.4; GRIN3A LBD mod: 26.1*; NadD block: 3.2; FAS-TE inh: 1.1

Results for Nc1nc(Nc2ccccc2)nc(N2CCOCC2)c1[N+](=O)[O-] ?
rCAG binder: 0.6; GRIN3A LBD mod: 1.2; NadD block: 2.1; FAS-TE inh: -2.2

Results for Oc1ccc(Cl)cc1CNCc1ccc(Cl)cc1 ?
rCAG binder: 1.1; GRIN3A LBD mod: -1.2; NadD block: -0.1; FAS-TE inh: 0.7

What do the screens show for `O=C1C=CC(=O)N1CCNc1ncc(C(F)(F)F)cc1Cl`?
rCAG binder: 0.5; GRIN3A LBD mod: -0.5; NadD block: 4.0; FAS-TE inh: 14.1

Results for O=C(CSc1nc(-c2ccc(F)cc2)nc2c1Cc1ccccc1O2)Nc1ccc(C(=O)O)cc1 ?
rCAG binder: 24.1; GRIN3A LBD mod: 33.5*; NadD block: 5.4; FAS-TE inh: 11.3

Results for O=C(CNc1ccc2ccccc2c1)N/N=C/C=C/c1cccc([N+](=O)[O-])c1 ?
rCAG binder: 8.1; GRIN3A LBD mod: 22.0*; NadD block: 28.6; FAS-TE inh: 4.6

What do the screens show for `CCC(c1nnnn1CCOC)N1CCN(Cc2ccccc2OC)CC1` (stereo unspecified)?
rCAG binder: -8.3; GRIN3A LBD mod: 15.1*; NadD block: -6.5; FAS-TE inh: -6.0

How did COCCNC(=O)/C(C#N)=C1\N=C(NC(=O)c2cccs2)c2ccccc21 do in these assays?
rCAG binder: 4.2; GRIN3A LBD mod: 5.7; NadD block: -26.1; FAS-TE inh: -7.2

What do the screens show for `CC(C)=CCN1C(=O)[C@]2(OCCC=C[C@H]2C)c2c(Br)cccc21`?
rCAG binder: 1.7

How did CCC(C)Sc1cccc(-c2nc3ccc(Cl)cn3c2NCc2ccccc2)c1 (stereo unspecified) do in these assays?
GRIN3A LBD mod: -9.4; NadD block: 31.2*; FAS-TE inh: 45.2

What do the screens show for `O=C(CN1C(=O)NC(Cc2c[nH]c3ccccc23)C1=O)NCCc1ccccc1` (stereo unspecified)?
rCAG binder: -3.5; GRIN3A LBD mod: -0.8; NadD block: -5.0; FAS-TE inh: -4.1

How did CCOc1ccc(N(C)S(=O)(=O)c2ccc(C)c(C(=O)OCC(=O)c3c[nH]c4ccccc34)c2)cc1 do in these assays?
rCAG binder: 5.5; GRIN3A LBD mod: 31.3*; NadD block: 8.1; FAS-TE inh: 38.6

How did CCCCS(=O)(=O)N1CCCc2nc(-c3ccc(OC)cc3)ccc21 do in these assays?
rCAG binder: 1.8

Results for Cc1ccc(-n2c(Cc3cccs3)nnc2SCC(=O)Nc2ccccc2-c2ccccc2)cc1 ?
rCAG binder: 3.5

Results for O=C(NCC1OCCc2ccccc21)c1ccc(NC(=O)c2cccc(Br)c2)cc1 (stereo unspecified) ?
rCAG binder: 2.1; GRIN3A LBD mod: 28.1*; NadD block: 10.2; FAS-TE inh: -1.4

How did Cc1ccc(OCC(=O)NNC(=O)c2ccc(F)c(S(=O)(=O)N3CCOCC3)c2)cc1C do in these assays?
rCAG binder: 8.2; NadD block: -4.9; FAS-TE inh: -6.1

Results for CCOc1ccc2nc(N3C(=O)CNC3=S)sc2c1 ?
rCAG binder: 1.0; GRIN3A LBD mod: 17.0*; NadD block: 3.5; FAS-TE inh: -4.6

Results for CCn1nc(NS(=O)(=O)c2ccc([N+](=O)[O-])cc2)c2cc3cc(C)ccc3nc21 ?
rCAG binder: 15.7; GRIN3A LBD mod: -1.6; NadD block: 11.2; FAS-TE inh: 37.7

Results for Oc1ccc(Br)cc1-c1cc(-c2ccccc2)n[nH]1 ?
rCAG binder: 26.6; GRIN3A LBD mod: 28.6*; NadD block: -1.9; FAS-TE inh: 17.4
